Test results: PubChem BioAssay (NCI)
About 79,000 compounds went through this panel and 15% of them were active in at least one assay; those are over-represented in the sample as a whole. The source made the active and inactive calls. No stated cut-off is given here; in the data, active means growth inhibition above about 70%; inactive means the rest. Where a SMILES comes first, the peptide text is derived from it. The star is where a group is joined. Cbz = O=C(OCc1ccccc1)*; Boc = CC(C)(C)OC(=O)*; OBn = c1ccc(CO*)cc1; Bn = c1ccc(C*)cc1

Experiments:
[1] = NCI Yeast Anticancer Drug Screen. Data for the rad50 strain (AID 155);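 further: 0% = growth of vehicle-only cultures of the same strain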; settings: S. cerevisiae rad50 strain growth inhibition; at 50.0 µM; active compounds read high
Summary of the method: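 DNA repair mutant yeast, compound exposure, growth read-out; inhibition is taken relative to vehicle.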

[2] = NCI Yeast Anticancer Drug Screen. Data for the mec2-1 strain (AID 157); settings: S. cerevisiae mec2-1 strain, at 50.0 µM, active compounds read high
Summary of the method: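 Yeast mec2-1 mutant treated with compound. Readout: growth inhibition vs vehicle controls.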

[3] = NCI Yeast Anticancer Drug Screen. Data for the sgs1 mgt1 strain (AID 161);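 further: 0% = growth of cultures given vehicle only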; settings: S. cerevisiae sgs1 mgt1 strain, at 50.0 µM, active compounds read high
Summary of the method: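 Read-out: growth inhibition vs vehicle controls. Cells: mutant yeast strain deficient in DNA damage repair.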

[4] = NCI Yeast Anticancer Drug Screen. Data for the cln2 rad14 strain (AID 165);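 further: 0% = growth equal to vehicle treated cultures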; settings: S. cerevisiae cln2 rad14 strain, at 50.0 µM, active compounds read high
Summary of the method: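 cln2 rad14 yeast strain; compound exposure; growth inhibition read vs vehicle controls.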

[5] = NCI Yeast Anticancer Drug Screen. Data for the bub3 strain (AID 167); settings: S. cerevisiae bub3 mutant strain, at 50.0 µM, active compounds read high
Summary of the method: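 In this screen, a yeast mutant lacking normal mitotic checkpoint function is challenged with compound. Relative growth versus vehicle gives the inhibition value.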

[6] = NCI Yeast Anticancer Drug Screen. Data for the mlh1 rad18 strain (AID 175); settings: S. cerevisiae mlh1 rad18 strain growth inhibition; at 50.0 µM; active compounds read high
Summary of the method: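 Yeast w/ defined DNA-repair lesions; compound exposure; growth vs vehicle controls → % inhibition.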

Measured: growth inhibition

CC1CCC(C(C)C)C(OC(=O)N/N=C/N(C)C)C1 (stereo unspecified)
inactive: [1] 1.65% | [2] 17.2% | [3] 4.4% | [4] 20% | [5] -0.95% | [6] 25.1%

O=C(O)C[C@H]1CCCCC12CCOC2=O (stereo partly specified)
inactive: [1] 10.8% | [2] 6.7% | [3] -0.7% | [4] -18.6% | [5] 22% | [6] 9.85%

CCCCCCC(=O)OC[n+]1ccc2c(C)c3[nH]c4ccc(OC)cc4c3c(C)c2c1
active: [1] 87% | [2] 91.2% | [3] 89.8% | [4] 88.7% | [5] 86% | [6] 91.1%

COc1cc(C=O)ccc1OC(=O)Nc1ccc(F)c([N+](=O)[O-])c1
inactive: [1] 0.8% | [2] 30.4% | [3] 19.1% | [4] -2.45% | [5] 28.1% | [6] 14.7%

COc1ccc(OC)c(N=Cc2cccs2)c1
inactive: [1] 14.6% | [2] 5.95% | [3] 20.9% | [4] 15.1% | [5] 16.2% | [6] 22.1%

CCCCCC(=O)NC1CCCCC1
inactive: [1] 5.55% | [2] 13.6% | [3] 8.15% | [4] -7.4% | [5] -30.6% | [6] 15.5%

CO[C@H]1C[C@H]2[C@@H]3CCC4=CC(=O)CC[C@]4(C)[C@H]3CC[C@]2(C)[C@@]1(O)C(=O)CO
inactive: [1] -7.35% | [2] -9.25% | [3] -17% | [4] -14.9% | [5] -11.7% | [6] -27.6%

CCN(c1ccccc1)S(=O)(=O)c1ccccc1N
inactive: [1] -0.75% | [2] -13.2% | [3] 10.7% | [4] 14.4% | [5] -3.6% | [6] -0.4%

C[n+]1ccc(NN)cc1
inactive: [1] -3.5% | [2] -15.8% | [3] 20.3% | [4] 12.6% | [5] 17.6% | [6] 4.4%

CCN(CC)CCCNc1ccnc2c(N)cccc12
inactive: [1] 3.1% | [2] 1.4% | [3] 5.65% | [4] 9.75% | [5] 5.45% | [6] 6.75%

CC(C)(C)NC(=O)NCc1ccc(Cl)cc1
inactive: [1] -0.5% | [2] -16.1% | [3] -12.1% | [4] -29.6% | [5] 1% | [6] -9.8%

O=C(NC(c1ccccc1)C(O)c1ccccc1)C(Cl)Cl (stereo unspecified)
inactive: [1] -5.45% | [2] -14.8% | [3] -1.95% | [4] -4.65% | [5] -0.75% | [6] 2.65%

CC(C)(C)c1ccc(OC(=O)NCCCCCCNC(=O)Oc2ccc(C(C)(C)C)cc2)cc1
active: [4] 92.3%
inactive: [1] -5.65% | [2] 23.9% | [3] 4.8% | [5] -2.85% | [6] -8.5%

O=C(/C=C/C(=O)NCc1ccccc1)NCc1ccccc1
inactive: [1] -0.2% | [2] 0.4% | [3] 16.9% | [4] -11.1% | [5] 4.7% | [6] -5.95%

CCCNc1nnnn1CCC
inactive: [1] 3.15% | [2] 5.05% | [3] -0.4% | [4] 4.25% | [5] 10.9% | [6] -0.05%

CC(C)CC(NC(=O)C(CCC(=O)OCc1ccccc1)NC(=O)OC(C)(C)C)C(=O)NC(COCc1ccccc1)C(=O)NC(Cc1ccccc1)C(=O)O (stereo unspecified) (Boc-E(OBn)LS(Bn)F-OH; configuration not given here)
inactive: [1] -6.65% | [2] -4.8% | [3] -8.05% | [4] 6% | [5] 13.3% | [6] -10.8%

C#CCN(C)Cc1cc(OC)c(OC)c(OC)c1
inactive: [1] -43.2% | [2] -0.75% | [3] 6.55% | [4] -10.9% | [5] 7.65% | [6] 14.4%

O=C(Cc1ccccc1)N/N=C(\C1=Nc2ccc([N+](=O)[O-])cc2NC1O)C(O)c1ccc([N+](=O)[O-])cc1 (stereo unspecified)
inactive: [1] 10% | [2] 9.6% | [3] 1.7% | [4] 18.2% | [5] 20.6% | [6] 18.2%

CC(NC(=O)C(NC(=O)OCc1ccccc1)C(C)C)C(=O)NCC(=O)O (stereo not drawn) (Cbz-Val-Ala-Gly-OH; configuration not given here)
inactive: [1] -0.05% | [2] -23.2% | [3] -9.9% | [4] 19.8% | [5] 7.1% | [6] -4.45%

O=C(O)c1ncn2c(=O)n(CCCl)nnc12
inactive: [1] -18.9% | [2] -16.4% | [3] -15.8% | [4] -27.8% | [5] -0.55% | [6] 9.2%

Cc1cc(N(C)C)c([N+](=O)[O-])cc1C=O
inactive: [1] 5.9% | [2] 13.8% | [3] -13.3% | [4] -22.4% | [5] -24.9% | [6] -5.8%

COC(=O)C1=C2C3(O)CC4CC5C3CCC(C)N5C24C2CCC(O)C(OC)C2C1OC(=O)c1ccccc1 (stereo unspecified)
inactive: [1] -34.6% | [2] -38.3% | [3] -20.9% | [4] -1.85% | [5] -30.4% | [6] 4.35%

COc1cc(C(C)c2cc3c(cc2O)OCO3)cc(OC)c1OC (stereo unspecified)
inactive: [1] -31.2% | [2] -26.1% | [3] -15.6% | [4] 8.5% | [5] 26.8% | [6] -16.4%

CCCCC(CC)CSC[N+](C)(CC)CC (stereo unspecified)
inactive: [1] 45% | [2] 24.8% | [3] 22.4% | [4] 1.5% | [5] 15.9% | [6] 20.6%

CC(C)(C)C(=O)OCN1CCOCC1
inactive: [1] -10.6% | [2] 10.9% | [3] 0.65% | [4] -47.8% | [5] -9.15% | [6] -10.2%

CCNC(=O)C1CCCN1C(=O)C(CCCN=C(N)N)NC(=O)C(CC(C)C)NC(=O)C(Cc1c[nH]c2ccccc12)NC(=O)C(Cc1ccc(O)cc1)NC(=O)C(CO)NC(=O)C(Cc1c[nH]c2ccccc12)NC(=O)C(Cc1cnc[nH]1)NC(=O)C1CCC(=O)N1 (stereo unspecified)
inactive: [1] -11.6% | [2] -10.6% | [3] -18.5% | [4] -21.6% | [5] 6.05% | [6] 10.2%

CONCC(=O)c1ccc(SC)cc1
inactive: [1] -18.4% | [2] 0.6% | [3] -13.8% | [4] -21.8% | [5] -9.7% | [6] 0%

NC(Cc1cc(I)c(O)c(I)c1)C(=O)O (stereo unspecified)
inactive: [1] -0.95% | [2] -6.05% | [3] -12.6% | [4] 8.2% | [5] 8.3% | [6] 1.35%

COc1cc(C=O)cc(NC(C)=O)c1OC(C)=O
inactive: [1] 6.55% | [2] 0.3% | [3] 4.85% | [4] -4.85% | [5] 24.9% | [6] 9.95%

O=C1CSC(=S)N1/N=C/c1ccc([N+](=O)[O-])s1
active: [1] 97.8% | [2] 98.8% | [3] 98.3% | [4] 98.5% | [5] 98.8% | [6] 98.8%

C[CH2][Sn]([CH2]C)([O]C(=O)c1ccc2c(c1)OC(C)(C)O2)[O]C(=O)c1ccc2c(c1)OC(C)(C)O2
inactive: [1] 51.3% | [2] 52.1% | [3] 4.7% | [4] 41.4% | [5] 14% | [6] -2.7%

CCOc1ccc2nc(NC(=O)C(=O)C(C#N)CC(C)(C)C=O)sc2c1 (stereo unspecified)
inactive: [1] -13.8% | [2] -22.8% | [3] -17.6% | [4] 7.7% | [5] -12.6% | [6] -28.1%

COC(=O)c1cc(C(=O)OC)c2c3[nH]cnc3ncn2c1=O
inactive: [1] 24.4% | [2] 9.85% | [3] 15.9% | [4] 18.6% | [5] 3.65% | [6] 21.4%

CCCCCCC(=O)/C=C/c1ccccc1OCOC
inactive: [1] -3.35% | [2] -9.8% | [3] 4.6% | [4] -13.7% | [5] -18.9% | [6] -4.45%

Cc1cc(N)ccc1N=Nc1cc(S(=O)(=O)O)c2cccc(S(=O)(=O)O)c2c1
inactive: [1] -4.4% | [2] 22.1% | [3] -2.65% | [4] 3.95% | [5] 8.85% | [6] -4.55%

CN1C(=O)NC(C)(C)C1=O
inactive: [1] -1.5% | [2] 3.3% | [3] -1.75% | [4] -13.7% | [5] -8.45% | [6] -4.95%
